# Source: PubChem BioAssay AID1626 (SRMLSC, 2009)
# Hit rate of the full screen: of about 220,000 compounds, about 2,000 (0.91%) were called active. Inconclusive results (about 2%) are left out. Rule as the data show it: inconclusive = inhibition above about 80% without an active follow-up result; inactive = below that; test concentration not stated here. These entries were drawn from the full list. Measured potencies and affinities stand elsewhere.
# Test: M. tuberculosis H37Rv growth inhibitors, H37Rv strain (AID 1626);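 also: bacteria incubated seven days before Alamar blue readout; 0% = bacteria only wells and 100% = bacteria with antibiotic wells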
# Conditions: active compounds read high, concentration not given here
row,Structure (SMILES),inhibition
1,C/C(=N\OCC(=O)NC12CC3CC(CC(C3)C1)C2)c1cc2ccccc2o1,24.4% (inactive)
2,CC(=O)NCCOc1ccc2oc3ccccc3c2c1,14.2% (inactive)
3,O=C(c1ccccc1)N1CCCC(C(=O)N2CCN(c3ccccc3)CC2)C1 (configuration not stated),-13.7% (inactive)
4,OC(COCC(F)(F)C(F)(F)C(F)(F)C(F)F)Cn1c2ccccc2c2ccccc21 (configuration not stated),47.2% (inactive)
5,CC(=O)N(C)c1ccc(OCC(O)Cn2c3ccc(Cl)cc3c3cc(Cl)ccc32)cc1 (configuration not stated),-0.39% (inactive)
6,CCn1c(SCC(=O)Nc2nc(C)cs2)nnc1-c1cccnc1,10.4% (inactive)
7,O=C(NCc1cccnc1)c1ccc(-c2ccc(Cl)cc2)o1,-1.29% (inactive)
8,O=C(NCc1cccnc1)/C(=C/c1ccc(-c2cccc(Cl)c2)o1)S(=O)(=O)c1ccccc1,56.8% (inactive)
9,CCS(=O)(=O)c1nc2ccccc2n1Cc1ccccc1Cl,0.3% (inactive)
10,CCC(=O)Nc1nonc1-c1nc2ccccc2n1Cc1cccc2ccccc12,20.3% (inactive)
11,CC(=O)Nc1nc2ccccc2n1CCN(C)C,-1.12% (inactive)
12,CC(=O)NCCCc1nc2ccccc2n1Cc1ccccc1C,-3.1% (inactive)
13,CC(=O)NCCc1nc2ccccc2n1Cc1ccccc1,2.23% (inactive)
14,Cc1ccccc1Cn1c(C(C)O)nc2ccccc21 (configuration not stated),1.24% (inactive)
15,CCn1c(NCc2ccccc2Cl)nc2ccccc21,1.72% (inactive)
16,CC(=O)NCc1nc2ccccc2n1Cc1ccccc1C,-1.94% (inactive)
17,Cc1cc(C)c(C(=O)Nc2ccc(Br)c(C(F)(F)F)c2)c(C)c1,50.8% (inactive)
18,C=CCN(C(=O)CNC(=O)c1ccco1)C(C(=O)NC1CCCCC1)c1ccccc1 (configuration not stated),-3.02% (inactive)
19,COc1ccc2nc3sc(C(=O)NCCN4CCc5ccccc5C4)cc3cc2c1,11.3% (inactive)
20,Cn1c(CCNC(=O)OC(C)(C)C)n[nH]c1=S,-7.46% (inactive)
21,CC12CCC(C(=O)Nc3ccccc3N3CCOCC3)(CC1=O)C2(C)C (configuration not stated),-3.66% (inactive)

row,Structure (SMILES),inhibition
1,COc1cccc(N=Cc2c[nH][nH]c2=O)c1,-5.96% (inactive)
2,O=c1[nH][nH]cc1C=Nc1ccc(Cl)cc1,4.25% (inactive)
3,C/[N+]([O-])=C/c1c(OCc2ccc(Cl)cc2Cl)ccc2ccccc12,10.9% (inactive)
4,Cc1c(C(=O)Nc2ccc(F)cc2)c2ccccn2c1CCc1ccncc1,1.73% (inactive)
5,Cc1ccc(C)c(Cn2c(=O)n(CCC(=O)NCc3ccco3)c(=O)c3sccc32)c1,-2.02% (inactive)
6,O=C1CC(c2ccco2)CC2=C1C(c1ccccc1)n1nc(C(F)(F)F)nc1N2 (configuration not stated),2.19% (inactive)
7,CCOC(=O)c1sc(NC(=O)COC(=O)CNC(=O)C2CCCCC2)c(C(=O)OCC)c1C,-1.65% (inactive)
8,O=C(COc1nc2ccccc2nc1N1CCOCC1)NC1CCCCC1,5.49% (inactive)
9,CC(=O)Nc1ccc(S(=O)(=O)N2CCN(c3nnnn3-c3ccccc3)CC2)cc1,-0.88% (inactive)
10,O=S(=O)(CS(=O)(=O)c1ccc(Cl)cc1)c1ccc(Cl)cc1,6.17% (inactive)
11,c1ccc(-c2nc(C3CCCCC3)no2)cc1,3.47% (inactive)
12,c1ccc(-c2cc(-c3nc(-c4ccccn4)no3)c3ccccc3n2)cc1,9.71% (inactive)
13,O=C(CN1CCCCC1)c1ccc(OC(F)F)cc1,-5.74% (inactive)
14,c1ccc(N2CCCCC2)c(Nc2nc3ccccc3n3cnnc23)c1,14.3% (inactive)
15,c1ccc(N2CCOCC2)c(Nc2nc3ccccc3n3cnnc23)c1,8.42% (inactive)
16,Nc1cc(OC(=O)c2cccs2)nn1S(=O)(=O)c1ccc(F)cc1,5.67% (inactive)
17,Cc1ccc(NC(=O)Cn2c(O)c(N=NC(=O)c3cc([N+](=O)[O-])ccc3O)c3ccccc32)cc1,45.8% (inactive)
18,Cc1cc(C)n(-c2nc3ccccc3nc2N2CCC(C)CC2)n1,2.59% (inactive)
19,Cc1cc(N2CCN(c3ccccc3)CC2)nc(N)n1,-2.3% (inactive)
20,Cc1cc(Cl)nc(-n2nc(C)cc2C)n1,-0.69% (inactive)
21,Cc1cc(N2CCN(c3ccccc3)CC2)nc(-c2ccccc2)n1,-10.3% (inactive)

row,Structure (SMILES),inhibition
1,O=c1cn[nH]c2ccccc12,-1.28% (inactive)
2,CCOc1cc(/C=N\NC(=O)C2C(=O)NCC2c2ccccc2)ccc1OC (configuration not stated),-8.61% (inactive)
3,Cc1c(Br)ccc(NC(=O)CCN2C(=O)C3C4CCC(C4)C3C2=O)c1C (configuration not stated),-22.5% (inactive)
4,CCOC(=O)c1c(N2C(=O)C3CC(C)=C(C)CC3C2=O)sc(C)c1C (configuration not stated),-1.38% (inactive)
5,COc1ccc(NC(=O)CNc2cccc(C#N)c2)cc1Cl,-9.7% (inactive)
6,COc1ccccc1NC(=O)CNc1ccc(F)c(Cl)c1,-4.82% (inactive)
7,N#Cc1ccccc1NC(=O)CNc1ccc(Cl)c(C(F)(F)F)c1,1.74% (inactive)
8,COc1ccc(NC(=O)CNc2ccc(C#N)cc2)cc1,-4.76% (inactive)
9,Cc1noc(C)c1/C=N/Nc1ccccn1,-11.2% (inactive)
10,COC(=O)c1ccccc1NC(=O)c1sc(N)nc1C,-3.82% (inactive)
11,CCC/C=C1/CCCOC(C(=O)NCc2ccccc2)(C(F)(F)F)C1 (configuration not stated),-24.5% (inactive)
12,O=C(Nc1ccc(-c2csc(Nc3ccccc3)n2)cc1)c1cc([N+](=O)[O-])cc(C(F)(F)F)c1,50.3% (inactive)
13,O=C(Nc1ccc(-c2csc(Nc3ccccc3)n2)cc1)c1cccc(C(F)(F)F)c1,14.9% (inactive)
14,O=C(Nc1ccc(-c2csc(Nc3cccc(C(F)(F)F)c3)n2)cc1)c1ccccc1,0.91% (inactive)
15,O=C(Nc1cccc(-c2csc(Nc3cccc(C(F)(F)F)c3)n2)c1)c1cc([N+](=O)[O-])cc(C(F)(F)F)c1,-8.7% (inactive)
16,CCOc1ccccc1N(CC(=O)NCc1ccccc1)C(=O)CCC(=O)Nc1cc(C)ccn1,-1.77% (inactive)
17,Cc1cc(NCCCN2CCOCC2)n2c(nc3ccccc32)c1C#N,-4.69% (inactive)
18,CC1=C(C(=O)OC(C)C)C(c2cccs2)n2ncnc2N1 (configuration not stated),7.3% (inactive)
19,O=C(/C=C\c1ccco1)c1ccc(NC(=O)c2ccco2)cc1,-2.87% (inactive)
20,CC(=O)Nc1ccc(C(=O)/C=C/c2ccco2)cc1,-0.44% (inactive)
